Legend:
Settings in all cases: concentration: 1 μM, replicates: in singlicate; n = 1
CTK = tested on: T1, CTK
T1 construct: gene MATK

DAPK1 = tested on: DAPK1
DAPK2 = tested on: DAPK2
DAPK3 = tested on: DAPK3
DCAMKL1 = tested on: T2, DCAMKL1
T2 construct: gene DCLK1

DCAMKL2 = tested on: T3, DCAMKL2
T3 construct: gene DCLK2

DCAMKL3 = tested on: T4, DCAMKL3
T4 construct: gene DCLK3

DDR1 = tested on: DDR1
DDR2 = tested on: DDR2
DLK = tested on: T5, DLK
T5 construct: gene MAP3K12
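Further: KINOMEscan kinase panel screen.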

SMILES | %Inh (CTK) | %Inh (DAPK1) | %Inh (DAPK2) | %Inh (DAPK3) | %Inh (DCAMKL1) | %Inh (DCAMKL2) | %Inh (DCAMKL3) | %Inh (DDR1) | %Inh (DDR2) | %Inh (DLK)
CS(=O)(=O)Cc1ccc(Nc2nccc(-c3c(-c4cccc(NC(=O)C5CCCCC5)c4)nn4ncccc34)n2)cc1 [GSK350559] | 38% | 0% | 9% | 0% | 0% | 15% | 0% | 96.6% | 54% | 41%
Cn1cnc2c(N)ncnc21 [SKF-97623] | 0% | 100% | 0% | 0% | 0% | 0% | 11% | 0% | 30% | 6%
Cn1cncc1C(=O)NC1CCN(c2ccnc(Nc3ccc(F)cc3)n2)C1 (centres unmarked) [GSK1379717] | 0% | 13% | 0% | 5% | 0% | 0% | 0% | 7% | 0% | 0%
CNCc1ccc2nc(NC(=O)c3ccc(C(C)(C)C)cc3)cn2c1 | 45% | 0% | 0% | 1% | 15% | 4% | 24% | 9% | 24% | 27%
COc1ccc(CSc2nnc(-c3ccc4nccn4c3)o2)cc1C(F)(F)F | 0% | 0% | 0% | 1% | 8% | 0% | 0% | 13% | 0% | 0%
COC(=O)C(Cc1ccccc1)NC(=O)NC1CCN(c2ccnc(Nc3ccc(F)cc3)n2)C1 (centres unmarked) [GSK1379714] | 0% | 25% | 12% | 28% | 7% | 0% | 8% | 75% | 47% | 48%
O=C(Nc1n[nH]c2nc(-c3cccs3)c(Br)cc12)C1CC1 [SB-735297] | 13% | 0% | 0% | 0% | 0% | 0% | 0% | 0% | 0% | 0%
COc1cccc(C2=C(Nc3cc(Cl)c(O)c(Cl)c3)C(=O)NC2=O)c1 [SB-390767] | 10% | 0% | 0% | 17% | 11% | 0% | 26% | 96.1% | 18% | 0%
CS(=O)(=O)CCNCc1nc(-c2ccc3ncnc(Nc4ccc5c(cnn5Cc5ccccc5)c4)c3c2)cs1.Cl.Cl [GW569716] | 0% | 0% | 0% | 0% | 9% | 0% | 4% | 0% | 24% | 53%
Cc1cnc(N)c(/C=C/c2cncc(C(=O)NCCc3ccc(Cl)cc3Cl)c2)c1.Cl [GSK190937] | 0% | 10% | 7% | 11% | 4% | 0% | 23% |  | 79% | 25%
Cc1c(Cn2c(C)c(C)n3c(=O)cc(N4CCOCC4)nc23)cccc1C(F)(F)F [GSK2328680] | 0% | 0% | 0% | 3% | 0% | 21% | 5% | 0% | 11% | 14%
CNc1nc(-c2ccc3c(N)n[nH]c3c2)cc(N2C[C@@H](C(=O)NC3CCCCC3)OC[C@H]2C)n1 [GSK2375584] | 0% | 26% | 34% | 40% | 24% | 0% | 31% | 15% | 36% | 37%
COc1ccc(Nc2nccc(N3CCC(NC(=O)C(C)c4ccc(Cl)cc4)CC3)n2)cc1 (centres unmarked) [GSK1379812] | 0% | 3% | 20% | 10% | 6% | 0% | 0% | 0% | 4% | 0%
Cn1cncc1-c1cc2c(Nc3ccc(OCc4ccccc4)cc3)ncnc2cn1 [GW281179] | 0% | 0% | 0% | 7% | 20% | 14% | 0% | 9% | 0% | 27%
Cc1ccccc1Cn1ccn2c(=O)cc(N3CCOCC3)nc12 [GSK2269905] | 0% | 0% | 0% | 0% | 0% | 7% | 4% | 0% | 0% | 0%
COc1cccc(NC(=O)Nc2ccc(C)c(-c3ccc(C(=O)Nc4ccncc4)cc3)c2)c1 [GSK1398474] | 0% | 28% | 8% | 0% | 1% | 7% | 0% | 94.2% | 36% | 6%
Fc1ccc(-c2nc3n(c2-c2ccncc2)CCS3)cc1 [GI98581] | 0% | 0% | 0% | 0% | 0% | 21% | 30% | 54% | 54% | 26%
Cc1ccc(NC(=O)Nc2ccc(Cl)c(C(F)(F)F)c2)cc1-c1ccc(C(=O)Nc2ccncc2)cc1 [GSK1398470] | 0% | 8% | 21% | 0% | 0% | 11% | 5% | 97.3% | 63% | 0%
Fc1ccc(-c2nc[nH]c2-c2ccncc2)cc1 [SB-217360] | 31% | 0% | 0% | 8% | 29% | 0% | 0% | 9% | 34% | 0%
O=C(Nc1n[nH]c2cc(-c3ccsc3)ccc12)C1CC1 [SB-732932] | 32% | 4% | 41% | 40% | 0% | 0% | 74% | 0% | 0% | 0%
c1ccc(-c2ccnc3[nH]ccc23)cc1 [SB-693578] | 0% | 0% | 0% | 19% | 16% | 0% | 0% | 23% | 26% | 37%

SMILES | %Inh (CTK) | %Inh (DAPK1) | %Inh (DAPK2) | %Inh (DAPK3) | %Inh (DCAMKL1) | %Inh (DCAMKL2) | %Inh (DCAMKL3) | %Inh (DDR1) | %Inh (DDR2) | %Inh (DLK)
Cc1ccccc1-c1cc(-c2c[nH]nc2-c2ccccn2)ccn1 [GW680061] | 0% | 0% | 0% | 25% | 0% | 6% | 12% | 79% | 5% | 32%
O=c1cc(N2CCOCC2)nc2n(Cc3ccccc3F)ccn12 [GSK2297428] | 0% | 0% | 0% | 13% | 57% | 0% | 3% | 10% | 0% | 0%
COc1ccc2cc(-c3nc(-c4ccccc4C(C)C)[nH]c3-c3ccncc3)ccc2c1 [SB-660566] | 0% | 0% | 0% | 8% | 1% | 0% | 23% | 90.5% | 6% | 18%
Cc1ccc(-c2nc(Nc3ccncc3)c3ccccc3n2)s1 [GSK189015] | 8% | 11% | 0% | 10% | 17% | 30% | 15% | 61% | 2% | 0%
FC(F)(F)c1ccccc1-c1cc(-c2c[nH]nc2-c2ccccn2)ccn1 [GW679396] | 0% | 0% | 9% | 23% | 6% | 0% | 2% | 68% | 2% | 32%
Cc1c(Cn2c3ccccc3n3c(=O)cc(N4CCOCC4)nc23)cccc1C(F)(F)F [GSK2306394] | 10% | 12% | 4% | 0% | 0% | 0% | 0% | 19% | 0% | 0%
COc1ccc(Nc2nccc(-c3ccc(NC(=O)c4cc5cc(F)ccc5[nH]4)cc3)n2)cc1 [GSK1229496] | 0% | 55% | 5% | 1% | 11% | 0% | 0% | 63% | 26% | 36%
O=C1NC(=O)C(c2ccc(Cl)cc2)=C1Nc1ccc(O)cc1 [SB-340867] | 0% | 0% | 0% | 0% | 0% | 0% | 0% | 0% | 0% | 0%
Cc1cccc2c(-c3ccncn3)c(-c3ccc(F)cc3)nn12 [GW515532] | 0% | 6% | 0% | 0% | 0% | 0% | 1% | 43% | 16% | 25%
CCc1ccc(-c2ccc3c(c2)-c2n[nH]cc2S(=O)(=O)N3C)cc1 | 0% | 24% | 7% | 0% | 34% | 0% | 13% | 0% | 9% | 0%
CN1c2ccc(-c3ccc(C(N)=O)cc3)cc2-c2[nH]ncc2S1(=O)=O | 0% | 54% | 18% | 26% | 7% | 0% | 0% | 0% | 28% | 0%
COc1ccc(CSc2nnc(-c3ccc4c(c3)CCO4)o2)cc1 | 0% | 0% | 18% | 0% | 0% | 0% | 0% | 0% | 15% | 0%
Nc1cccc(-c2ccc3c(N)n[nH]c3c2)n1 [GSK2192730] | 0% | 27% | 2% | 28% | 0% | 0% | 0% | 0% | 0% | 0%
O=C(Nc1n[nH]c2nc(-c3ccco3)c(Br)cc12)C1CCN(Cc2ccccc2)C1.O=C(O)[C@H](O)[C@@H](O)C(=O)O (centres unmarked) [SB-742034] | 71% | 0% | 28% | 17% | 14% | 7% | 20% | 0% | 0% | 0%
COc1nccc(-c2c(-c3ccc(F)cc3)ncn2CCCN2CCOCC2)n1 [SB-282852] | 22% | 5% | 0% | 22% | 35% | 0% | 11% | 0% | 35% | 18%
CC(=O)c1c(C)c2cnc(Nc3ccc(N4CCNCC4)cn3)nc2n(C2CCCC2)c1=O | 0% | 0% | 13% | 6% | 0% | 0% | 0% | 0% | 0% | 0%
COc1ccc(CSc2nnc(-c3ccc4ncsc4c3)o2)cc1C(F)(F)F | 5% | 10% | 4% | 0% | 9% | 0% | 0% | 14% | 12% | 0%
Cc1ccc(NC(=O)c2ccc(Cl)cc2)cc1-c1ccc(C(=O)Nc2ccncc2)cc1 [GSK1398467] | 0% | 12% | 0% | 34% | 3% | 0% | 0% | 89% | 36% | 0%
CC(C)c1ccc(O)cc1Nc1ccnc2ccc(C(F)(F)F)cc12 [GW482059] | 8% | 5% | 0% | 0% | 0% | 0% | 0% | 18% | 0% | 17%
CNC(=O)c1ccc(C)c(-n2c(C)cc(OCc3ccc(F)cc3F)c(Br)c2=O)c1 | 0% | 0% | 0% | 0% | 0% | 0% | 0% | 0% | 0% | 0%
CC(=O)c1cccc(NC(=O)NC2CCN(c3ccnc(Nc4ccc(F)cc4)n3)C2)c1 (centres unmarked) [GSK1379710] | 0% | 15% | 2% | 26% | 6% | 11% | 14% | 20% | 7% | 29%

Reference: PMC5540273 (PLoS ONE, 2017)
